# Reference: PMC7862700, “An all-to-all approach to the identification of sequence-specific readers for epigenetic DNA modifications on cytosine”
# Tests used:
# Assay in all cases: DAPPL (digital affinity profiling via proximity ligation, sequencing); 10 mM Tris-HCl pH 7.5, 50 mM NaCl, 1 mM DTT, 4% glycerol, room temperature, 30 min; GST-TFs on glutathione beads, 16-mer random dsDNA library, 0.1% formaldehyde crosslink after washing; high values mean tight binding
# FLI1 = target: T1, FLI1 (Homo sapiens, UniProt Q01543 1-452); settings: protein: recombinant; tags: N-terminal GST; dsDNA, one strand shown
# T1 sequence: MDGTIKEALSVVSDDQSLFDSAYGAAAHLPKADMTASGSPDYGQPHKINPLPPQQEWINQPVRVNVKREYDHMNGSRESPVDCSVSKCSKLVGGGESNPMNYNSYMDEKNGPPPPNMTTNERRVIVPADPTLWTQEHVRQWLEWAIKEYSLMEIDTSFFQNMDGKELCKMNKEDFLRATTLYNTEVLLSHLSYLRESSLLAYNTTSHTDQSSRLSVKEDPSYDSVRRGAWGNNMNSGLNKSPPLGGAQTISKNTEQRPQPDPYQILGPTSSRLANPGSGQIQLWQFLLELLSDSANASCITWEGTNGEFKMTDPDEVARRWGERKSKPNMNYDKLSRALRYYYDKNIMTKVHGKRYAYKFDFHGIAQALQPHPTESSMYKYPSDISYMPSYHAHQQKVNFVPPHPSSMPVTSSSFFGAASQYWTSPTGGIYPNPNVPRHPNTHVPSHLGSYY
# Outline: (§1)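 Binding signal is given per hexamer as its read frequency for a factor divided by its frequency in the tag-only sample. GST-fused human transcription factors were expressed in yeast, captured on glutathione beads, barcoded with DNA and pooled with that sample, then incubated with 200 nmole of a 16-mer random double-stranded DNA library in Tris/NaCl/DTT/glycerol buffer for 30 min at room temperature. The pools were then washed, crosslinked, proximity-ligated, amplified by PCR and sequenced on an Illumina NextSeq500.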
# ELK1 = target: T2, ELK1 (Homo sapiens, UniProt P19419 1-428); settings: protein: recombinant; tags: N-terminal GST; dsDNA, one strand shown
# T2 sequence: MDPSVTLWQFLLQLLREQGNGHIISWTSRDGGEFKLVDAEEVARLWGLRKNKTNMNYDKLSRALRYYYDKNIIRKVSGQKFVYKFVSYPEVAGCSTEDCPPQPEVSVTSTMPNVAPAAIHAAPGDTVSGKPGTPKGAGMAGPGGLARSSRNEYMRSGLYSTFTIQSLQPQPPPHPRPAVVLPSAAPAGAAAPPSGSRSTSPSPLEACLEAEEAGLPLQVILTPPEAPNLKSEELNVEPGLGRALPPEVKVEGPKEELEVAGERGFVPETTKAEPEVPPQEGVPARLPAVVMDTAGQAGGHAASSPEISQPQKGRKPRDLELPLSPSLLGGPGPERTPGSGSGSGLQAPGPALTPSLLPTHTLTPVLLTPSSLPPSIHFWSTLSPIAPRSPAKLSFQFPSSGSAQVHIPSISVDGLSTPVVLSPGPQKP
# Outline: as §1
# GABPA = target: T3, GABPA (Homo sapiens, UniProt Q06546 1-454); settings: protein: recombinant; tags: N-terminal GST; dsDNA, one strand shown
# T3 sequence: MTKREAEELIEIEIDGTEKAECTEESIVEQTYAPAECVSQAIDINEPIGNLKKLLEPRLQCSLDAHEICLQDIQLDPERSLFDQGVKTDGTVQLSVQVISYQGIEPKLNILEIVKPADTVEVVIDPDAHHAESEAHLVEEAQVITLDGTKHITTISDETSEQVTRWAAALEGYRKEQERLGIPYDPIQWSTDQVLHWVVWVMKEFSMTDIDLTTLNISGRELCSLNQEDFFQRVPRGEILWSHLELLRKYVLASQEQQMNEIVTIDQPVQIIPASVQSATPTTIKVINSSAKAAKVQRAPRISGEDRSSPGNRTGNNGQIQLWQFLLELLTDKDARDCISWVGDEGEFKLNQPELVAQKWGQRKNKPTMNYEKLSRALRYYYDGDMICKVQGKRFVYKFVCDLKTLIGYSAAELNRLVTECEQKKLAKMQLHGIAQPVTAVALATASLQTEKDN
# Outline: as §1
# ERG = target: T4, ERG (Homo sapiens, UniProt P11308 1-479); settings: protein: recombinant; tags: N-terminal GST; dsDNA, one strand shown
# T4 sequence: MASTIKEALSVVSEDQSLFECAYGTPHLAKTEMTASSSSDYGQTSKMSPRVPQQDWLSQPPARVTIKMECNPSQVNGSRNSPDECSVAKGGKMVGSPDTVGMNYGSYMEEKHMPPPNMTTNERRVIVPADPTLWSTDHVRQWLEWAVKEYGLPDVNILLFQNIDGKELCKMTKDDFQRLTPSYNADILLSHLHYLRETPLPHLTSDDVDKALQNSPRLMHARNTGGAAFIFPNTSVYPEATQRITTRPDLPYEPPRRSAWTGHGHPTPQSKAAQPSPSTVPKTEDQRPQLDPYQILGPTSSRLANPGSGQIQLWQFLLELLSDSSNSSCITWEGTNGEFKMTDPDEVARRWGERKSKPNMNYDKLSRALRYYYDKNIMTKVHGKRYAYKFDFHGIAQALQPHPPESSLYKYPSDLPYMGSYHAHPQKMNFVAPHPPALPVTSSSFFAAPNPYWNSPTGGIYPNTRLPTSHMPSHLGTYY
# Outline: as §1
# ELF1 = ELF1 (Homo sapiens, UniProt P32519 1-619); settings: protein: recombinant; tags: N-terminal GST; dsDNA, one strand shown
# Chain of ELF1 (P32519 whole entry): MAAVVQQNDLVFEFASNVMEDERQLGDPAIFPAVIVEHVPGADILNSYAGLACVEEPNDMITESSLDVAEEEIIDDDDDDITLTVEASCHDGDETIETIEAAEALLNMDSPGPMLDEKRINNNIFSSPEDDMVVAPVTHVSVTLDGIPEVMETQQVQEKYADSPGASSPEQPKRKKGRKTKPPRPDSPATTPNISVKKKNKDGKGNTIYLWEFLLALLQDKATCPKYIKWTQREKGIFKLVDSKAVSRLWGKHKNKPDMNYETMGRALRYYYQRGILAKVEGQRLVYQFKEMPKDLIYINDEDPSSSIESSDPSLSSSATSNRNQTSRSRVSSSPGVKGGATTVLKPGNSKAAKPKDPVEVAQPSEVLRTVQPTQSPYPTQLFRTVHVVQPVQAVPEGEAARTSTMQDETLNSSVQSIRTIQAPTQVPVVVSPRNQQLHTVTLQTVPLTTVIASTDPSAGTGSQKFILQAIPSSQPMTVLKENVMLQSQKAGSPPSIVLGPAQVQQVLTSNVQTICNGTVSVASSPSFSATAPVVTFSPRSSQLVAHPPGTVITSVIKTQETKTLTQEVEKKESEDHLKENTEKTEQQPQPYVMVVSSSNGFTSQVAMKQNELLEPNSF
# Outline: as §1
# EHF = target: T5, EHF (Homo sapiens, UniProt Q9NZC4 1-300); settings: protein: recombinant; tags: N-terminal GST; dsDNA, one strand shown
# T5 sequence: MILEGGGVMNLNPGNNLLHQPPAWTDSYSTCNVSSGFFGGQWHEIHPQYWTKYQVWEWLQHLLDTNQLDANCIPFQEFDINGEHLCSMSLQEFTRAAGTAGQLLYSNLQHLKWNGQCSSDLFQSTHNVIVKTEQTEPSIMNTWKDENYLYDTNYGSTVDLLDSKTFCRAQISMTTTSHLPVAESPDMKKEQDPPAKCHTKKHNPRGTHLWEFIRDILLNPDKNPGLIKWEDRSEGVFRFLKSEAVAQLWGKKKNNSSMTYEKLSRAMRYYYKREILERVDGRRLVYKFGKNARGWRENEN
# Outline: as §1
# SPI1 = SPI1 (Homo sapiens, UniProt P17947 1-270); settings: protein: recombinant; tags: N-terminal GST; dsDNA, one strand shown
# Outline: as §1
# SPIB = SPIB (Homo sapiens, UniProt Q01892 1-262); settings: protein: recombinant; tags: N-terminal GST; dsDNA, one strand shown
# Chain of SPIB (Q01892 whole entry): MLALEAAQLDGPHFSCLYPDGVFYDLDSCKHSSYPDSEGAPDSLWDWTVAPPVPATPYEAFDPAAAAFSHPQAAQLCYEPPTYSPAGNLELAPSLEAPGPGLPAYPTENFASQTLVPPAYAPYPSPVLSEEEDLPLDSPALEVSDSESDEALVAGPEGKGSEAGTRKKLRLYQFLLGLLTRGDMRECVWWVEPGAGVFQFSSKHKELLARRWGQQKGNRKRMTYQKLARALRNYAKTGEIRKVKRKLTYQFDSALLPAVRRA
# Outline: as §1
# ELK3 = target: T6, ELK3 (Homo sapiens, UniProt P41970 1-407); settings: protein: recombinant; tags: N-terminal GST; dsDNA, one strand shown
# T6 sequence: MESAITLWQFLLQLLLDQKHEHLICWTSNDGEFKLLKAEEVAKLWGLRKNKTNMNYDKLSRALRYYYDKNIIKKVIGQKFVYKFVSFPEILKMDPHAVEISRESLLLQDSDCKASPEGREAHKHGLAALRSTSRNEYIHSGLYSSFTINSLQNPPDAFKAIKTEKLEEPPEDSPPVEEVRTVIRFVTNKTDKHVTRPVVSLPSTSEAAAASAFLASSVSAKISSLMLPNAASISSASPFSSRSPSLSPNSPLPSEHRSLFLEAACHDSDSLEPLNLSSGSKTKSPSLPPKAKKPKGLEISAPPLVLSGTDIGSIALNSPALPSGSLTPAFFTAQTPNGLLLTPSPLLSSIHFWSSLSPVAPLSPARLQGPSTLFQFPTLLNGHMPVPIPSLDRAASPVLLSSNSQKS
# Outline: as §1
# FEV = target: T7, FEV (Homo sapiens, UniProt Q99581 1-238); settings: protein: recombinant; tags: N-terminal GST; dsDNA, one strand shown
# T7 sequence: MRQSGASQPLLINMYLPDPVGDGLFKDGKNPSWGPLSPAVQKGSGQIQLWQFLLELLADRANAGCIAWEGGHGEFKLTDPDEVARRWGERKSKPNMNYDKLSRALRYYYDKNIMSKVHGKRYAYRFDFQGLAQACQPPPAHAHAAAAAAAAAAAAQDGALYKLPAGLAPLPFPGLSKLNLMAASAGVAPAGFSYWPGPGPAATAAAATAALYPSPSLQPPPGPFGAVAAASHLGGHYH
# Outline: as §1
# ETV5 = ETV5 (Homo sapiens, UniProt P41161 1-510); settings: protein: recombinant; tags: N-terminal GST; dsDNA, one strand shown
# Chain of ETV5 (P41161 whole entry): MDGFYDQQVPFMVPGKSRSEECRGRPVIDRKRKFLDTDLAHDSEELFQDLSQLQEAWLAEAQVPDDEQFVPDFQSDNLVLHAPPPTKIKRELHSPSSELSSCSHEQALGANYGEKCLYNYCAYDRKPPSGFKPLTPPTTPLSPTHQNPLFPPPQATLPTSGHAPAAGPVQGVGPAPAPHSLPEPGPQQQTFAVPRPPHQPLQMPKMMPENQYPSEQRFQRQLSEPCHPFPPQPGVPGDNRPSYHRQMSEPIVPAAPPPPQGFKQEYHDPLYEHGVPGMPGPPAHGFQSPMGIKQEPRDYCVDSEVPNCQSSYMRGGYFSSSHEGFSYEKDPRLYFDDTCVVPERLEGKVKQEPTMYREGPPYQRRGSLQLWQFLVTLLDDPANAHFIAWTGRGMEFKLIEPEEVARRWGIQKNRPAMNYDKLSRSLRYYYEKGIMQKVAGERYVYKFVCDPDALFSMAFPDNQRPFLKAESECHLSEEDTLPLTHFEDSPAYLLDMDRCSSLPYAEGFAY
# Outline: as §1
# HSF1 = HSF1 (Homo sapiens, UniProt Q00613 1-529); settings: protein: recombinant; tags: N-terminal GST; chain copies: 3; dsDNA, one strand shown
# Chain of HSF1 (Q00613 whole entry): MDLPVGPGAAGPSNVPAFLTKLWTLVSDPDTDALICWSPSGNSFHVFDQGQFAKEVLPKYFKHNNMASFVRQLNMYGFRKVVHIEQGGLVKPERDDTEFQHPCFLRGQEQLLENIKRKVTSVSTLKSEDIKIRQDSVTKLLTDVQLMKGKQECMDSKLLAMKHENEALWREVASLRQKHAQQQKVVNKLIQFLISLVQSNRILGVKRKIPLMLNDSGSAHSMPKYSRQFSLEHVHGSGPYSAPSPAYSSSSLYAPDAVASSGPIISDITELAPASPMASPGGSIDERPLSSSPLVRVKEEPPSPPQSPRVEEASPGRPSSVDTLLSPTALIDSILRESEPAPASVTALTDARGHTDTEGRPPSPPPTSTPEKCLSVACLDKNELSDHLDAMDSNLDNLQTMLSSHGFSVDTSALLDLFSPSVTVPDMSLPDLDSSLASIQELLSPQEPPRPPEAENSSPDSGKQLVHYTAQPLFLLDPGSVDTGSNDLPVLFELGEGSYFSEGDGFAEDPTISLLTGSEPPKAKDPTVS
# Outline: as §1
# SPIC = target: T8, SPIC (Homo sapiens, UniProt Q8N5J4 1-248); settings: protein: recombinant; tags: N-terminal GST; dsDNA, one strand shown
# T8 sequence: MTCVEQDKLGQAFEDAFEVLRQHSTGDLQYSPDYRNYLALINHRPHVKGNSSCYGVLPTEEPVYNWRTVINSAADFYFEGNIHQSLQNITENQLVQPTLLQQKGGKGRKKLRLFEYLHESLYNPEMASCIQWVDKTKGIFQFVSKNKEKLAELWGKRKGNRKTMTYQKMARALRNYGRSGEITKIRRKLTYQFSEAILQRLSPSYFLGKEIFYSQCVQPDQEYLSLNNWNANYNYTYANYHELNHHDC
# Outline: as §1
# ELF4 = ELF4 (Homo sapiens, UniProt Q99607 1-663); settings: protein: recombinant; tags: N-terminal GST; dsDNA, one strand shown
# Chain of ELF4 (Q99607 whole entry): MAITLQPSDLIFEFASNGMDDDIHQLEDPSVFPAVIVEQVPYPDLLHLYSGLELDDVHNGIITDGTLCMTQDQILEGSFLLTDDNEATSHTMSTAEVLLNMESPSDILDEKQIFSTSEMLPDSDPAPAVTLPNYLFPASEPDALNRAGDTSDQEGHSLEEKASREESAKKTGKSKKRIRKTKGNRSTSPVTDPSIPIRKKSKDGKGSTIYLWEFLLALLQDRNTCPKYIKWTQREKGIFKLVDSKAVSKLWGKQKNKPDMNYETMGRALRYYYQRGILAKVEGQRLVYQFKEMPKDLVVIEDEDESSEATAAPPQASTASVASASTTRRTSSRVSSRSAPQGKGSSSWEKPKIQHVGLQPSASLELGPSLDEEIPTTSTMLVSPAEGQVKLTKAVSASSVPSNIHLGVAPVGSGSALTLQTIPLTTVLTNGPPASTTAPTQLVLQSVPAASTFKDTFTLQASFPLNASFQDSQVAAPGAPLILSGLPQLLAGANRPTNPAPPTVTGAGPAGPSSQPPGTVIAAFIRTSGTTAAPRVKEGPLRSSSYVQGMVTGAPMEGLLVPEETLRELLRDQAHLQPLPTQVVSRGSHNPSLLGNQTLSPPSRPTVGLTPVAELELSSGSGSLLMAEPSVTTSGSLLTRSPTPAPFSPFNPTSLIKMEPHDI
# Outline: as §1
# ELK4 = target: T9, ELK4 (Homo sapiens, UniProt P28324-2 1-405); settings: protein: recombinant; tags: N-terminal GST; dsDNA, one strand shown
# T9 sequence: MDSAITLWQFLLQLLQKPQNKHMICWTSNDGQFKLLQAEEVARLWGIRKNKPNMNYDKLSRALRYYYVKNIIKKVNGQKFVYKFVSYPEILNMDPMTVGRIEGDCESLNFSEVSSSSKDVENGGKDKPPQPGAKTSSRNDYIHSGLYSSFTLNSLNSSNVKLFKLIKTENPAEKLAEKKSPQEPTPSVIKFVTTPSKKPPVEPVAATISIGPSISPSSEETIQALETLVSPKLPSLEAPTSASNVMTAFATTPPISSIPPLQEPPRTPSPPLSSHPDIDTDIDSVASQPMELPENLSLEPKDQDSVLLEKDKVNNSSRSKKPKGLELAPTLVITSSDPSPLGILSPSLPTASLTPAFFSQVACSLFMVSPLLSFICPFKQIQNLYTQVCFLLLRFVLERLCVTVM
# Outline: as §1
# ETV2 = target: T10, ETV2 (Homo sapiens, UniProt O00321 1-342); settings: protein: recombinant; tags: N-terminal GST; dsDNA, one strand shown
# T10 sequence: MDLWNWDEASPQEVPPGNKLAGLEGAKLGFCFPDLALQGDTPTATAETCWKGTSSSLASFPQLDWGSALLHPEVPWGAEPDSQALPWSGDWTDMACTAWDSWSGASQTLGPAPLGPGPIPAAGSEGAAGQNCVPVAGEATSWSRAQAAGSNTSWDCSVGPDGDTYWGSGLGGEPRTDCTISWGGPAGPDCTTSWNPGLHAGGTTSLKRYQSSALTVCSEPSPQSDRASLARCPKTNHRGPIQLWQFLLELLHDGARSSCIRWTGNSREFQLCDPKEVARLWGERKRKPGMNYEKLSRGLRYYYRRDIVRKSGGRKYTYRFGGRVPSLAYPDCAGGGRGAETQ
# Outline: as §1
# ELF3 = target: T11, ELF3 (Homo sapiens, UniProt P78545 1-371); settings: protein: recombinant; tags: N-terminal GST; dsDNA, one strand shown
# T11 sequence: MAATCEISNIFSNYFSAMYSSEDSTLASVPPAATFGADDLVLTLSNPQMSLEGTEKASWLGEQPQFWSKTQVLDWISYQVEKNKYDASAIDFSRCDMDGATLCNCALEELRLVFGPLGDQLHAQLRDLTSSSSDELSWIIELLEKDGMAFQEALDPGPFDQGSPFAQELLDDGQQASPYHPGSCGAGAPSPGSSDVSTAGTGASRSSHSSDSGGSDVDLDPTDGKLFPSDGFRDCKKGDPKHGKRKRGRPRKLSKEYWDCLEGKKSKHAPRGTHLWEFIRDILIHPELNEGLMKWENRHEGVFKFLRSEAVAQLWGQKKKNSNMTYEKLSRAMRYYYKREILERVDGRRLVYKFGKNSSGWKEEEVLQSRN
# Outline: as §1
# CRX = CRX (Homo sapiens, UniProt O43186 1-299); settings: protein: recombinant; tags: N-terminal GST; dsDNA, one strand shown
# Chain of CRX (O43186 whole entry): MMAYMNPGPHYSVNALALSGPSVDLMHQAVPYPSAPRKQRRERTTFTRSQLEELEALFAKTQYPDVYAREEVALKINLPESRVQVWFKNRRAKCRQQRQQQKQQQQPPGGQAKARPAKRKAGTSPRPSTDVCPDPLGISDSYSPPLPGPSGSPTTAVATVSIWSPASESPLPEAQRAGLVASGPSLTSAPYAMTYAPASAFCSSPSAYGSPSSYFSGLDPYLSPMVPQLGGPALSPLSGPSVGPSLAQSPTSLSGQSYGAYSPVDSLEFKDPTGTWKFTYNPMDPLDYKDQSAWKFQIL
# Outline: as §1
# ETV1 = ETV1 (Homo sapiens, UniProt P50549 1-477); settings: protein: recombinant; tags: N-terminal GST; dsDNA, one strand shown
# Chain of ETV1 (P50549 whole entry): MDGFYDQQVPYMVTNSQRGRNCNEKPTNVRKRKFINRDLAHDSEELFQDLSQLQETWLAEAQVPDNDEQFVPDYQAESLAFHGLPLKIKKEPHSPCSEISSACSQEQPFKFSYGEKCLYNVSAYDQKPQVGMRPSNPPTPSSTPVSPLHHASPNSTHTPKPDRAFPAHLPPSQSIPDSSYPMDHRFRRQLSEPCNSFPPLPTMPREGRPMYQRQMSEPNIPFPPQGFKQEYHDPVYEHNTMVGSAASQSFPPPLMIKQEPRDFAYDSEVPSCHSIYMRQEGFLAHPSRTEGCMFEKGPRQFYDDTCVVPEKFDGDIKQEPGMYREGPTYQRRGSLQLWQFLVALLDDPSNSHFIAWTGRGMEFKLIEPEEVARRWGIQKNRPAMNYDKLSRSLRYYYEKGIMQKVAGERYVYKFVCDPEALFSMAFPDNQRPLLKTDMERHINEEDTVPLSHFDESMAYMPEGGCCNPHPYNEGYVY
# Outline: as §1
sequence,measurement,setting,value
TTCTTT,binding signal,FLI1,"1.18 fold enrichment (6-mer frequency, TF over GST control)"
same,binding signal,ELK1,"1.13 fold enrichment (6-mer frequency, TF over GST control)"
same,binding signal,GABPA,"1.21 fold enrichment (6-mer frequency, TF over GST control)"
same,binding signal,ERG,"1.27 fold enrichment (6-mer frequency, TF over GST control)"
same,binding signal,ELF1,"1.35 fold enrichment (6-mer frequency, TF over GST control)"
same,binding signal,EHF,"1.11 fold enrichment (6-mer frequency, TF over GST control)"
same,binding signal,SPI1,"1.23 fold enrichment (6-mer frequency, TF over GST control)"
same,binding signal,SPIB,"1.21 fold enrichment (6-mer frequency, TF over GST control)"
same,binding signal,ELK3,"1.17 fold enrichment (6-mer frequency, TF over GST control)"
same,binding signal,FEV,"1.19 fold enrichment (6-mer frequency, TF over GST control)"
same,binding signal,ETV5,"1.14 fold enrichment (6-mer frequency, TF over GST control)"
same,binding signal,HSF1,"1.7 fold enrichment (6-mer frequency, TF over GST control)"
same,binding signal,SPIC,"1.2 fold enrichment (6-mer frequency, TF over GST control)"
same,binding signal,ELF4,"1.28 fold enrichment (6-mer frequency, TF over GST control)"
same,binding signal,ELK4,"1.25 fold enrichment (6-mer frequency, TF over GST control)"
same,binding signal,ETV2,"1.27 fold enrichment (6-mer frequency, TF over GST control)"
same,binding signal,ELF3,"1.28 fold enrichment (6-mer frequency, TF over GST control)"
same,binding signal,CRX,"1.44 fold enrichment (6-mer frequency, TF over GST control)"
same,binding signal,ETV1,"1.29 fold enrichment (6-mer frequency, TF over GST control)"
